Caspase-1 inhib: allosteric or competitive inhibitors of human caspase-1. AID 900. Potency, µM (titrated, usually from 57.5 µM), for inactives: at the top dose activity change, negative = inhibition, actives largely listed as inhibitors. hit rate 0.03% among 75,000. P29466. Caspase-1 enzyme, Ac-WEHD-AFC fluorogenic rate;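 further: plate controls were vehicle for no effect and no substrate for full effect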
TSHR agonist: agonists of human thyroid stimulating hormone receptor; P16473; HEK293-CNG-TSHR cells (CNG channel as cAMP sensor), membrane potential dye, cAMP; Potency, µM (titrated, usually from 57.1 µM), for inactives: top-dose activation, actives largely listed as activators; hit rate 0.48% among 73,000; active means well fitted activation curve with a large enough effect in the main read-out, with a control signal flat, not every such curve was filed as active; inconclusive means small, poorly fitted or top-dose-only effect, or a change in a side signal; inactive means no such curve, though single readings can be large or run the other way; % of control where 0% means no effect;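 further: the control signal comes from parental cells without the receptor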
Target sequence (P16473 whole entry, looked up): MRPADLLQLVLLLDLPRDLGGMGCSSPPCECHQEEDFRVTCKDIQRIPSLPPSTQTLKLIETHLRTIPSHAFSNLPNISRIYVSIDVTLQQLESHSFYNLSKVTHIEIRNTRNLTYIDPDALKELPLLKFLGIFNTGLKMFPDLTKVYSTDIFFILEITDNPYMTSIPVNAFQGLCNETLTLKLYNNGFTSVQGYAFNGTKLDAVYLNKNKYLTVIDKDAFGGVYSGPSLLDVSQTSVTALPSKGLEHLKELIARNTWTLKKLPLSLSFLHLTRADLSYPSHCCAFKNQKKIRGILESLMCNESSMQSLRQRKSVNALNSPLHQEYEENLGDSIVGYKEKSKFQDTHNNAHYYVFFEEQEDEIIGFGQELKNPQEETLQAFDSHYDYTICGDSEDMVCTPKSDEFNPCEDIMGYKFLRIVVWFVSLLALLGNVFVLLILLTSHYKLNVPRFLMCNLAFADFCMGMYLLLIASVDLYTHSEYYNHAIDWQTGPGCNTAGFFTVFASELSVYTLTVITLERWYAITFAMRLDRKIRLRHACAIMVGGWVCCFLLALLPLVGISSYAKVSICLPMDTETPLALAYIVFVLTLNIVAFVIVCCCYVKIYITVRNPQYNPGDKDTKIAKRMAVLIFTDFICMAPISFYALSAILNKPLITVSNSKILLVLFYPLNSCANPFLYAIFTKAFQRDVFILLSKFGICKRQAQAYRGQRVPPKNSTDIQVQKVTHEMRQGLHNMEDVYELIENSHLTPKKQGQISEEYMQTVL
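HEK 293 cells stably expressing TSHR and a cAMP-gated CNG channel; parental CNG-only cells as counterscreen. Cells preloaded 60 min with membrane potential dye plus 100 uM RO 20-1724, then compound 30 min; fluorescence read at 590 nm.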
HEK293 cAMP ctrl: counter-screen for TSHR agonists: cAMP increase in parental HEK293; parental HEK293 CNG cAMP sensor, membrane potential fluorescence; Potency, µM (highest dose often 57.1 µM), for the others: at the top dose activation, usual class: activators; hit rate 2.5% among 73,000; AID 938; further: % of control where 0% means no effect; nearly all actives have a fitted effect of over 55% in size
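Parental HEK 293 cells stably expressing a modified CNG channel (no TSHR) report cAMP rise as membrane depolarization. Membrane potential dye with 100 uM RO 20-1724 was loaded for 60 min at room temperature, then compound added for 30 min; fluorescence read at 590 nm.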
Casp7 inh: blocks human caspase-7 allosterically or competitively; P55210; recombinant caspase-7, Ac-DEVD-AFC fluorescence rate; Potency, µM (doses to about 57.5 µM), for the others: at the highest dose activity change, negative = inhibition, actives largely listed as inhibitors; hit rate 0.02% among 75,000; AID 889; active means well fitted inhibition curve with a large enough effect in the main read-out, with a control signal flat, not every such curve was filed as active; inconclusive means small, poorly fitted or top-dose-only effect, or a change in a side signal; further: % of control where 0% means no effect
An asterisk follows results filed as active; u = inconclusive; x = not tested or not shown; [ ] = dose if it differs, or a comment. Compounds with a hit are over-represented: about 2.6% of the library has one in this group of screens. Unless noted, the call rests on the fitted dose curve; in most records, active means well fitted curve in the direction sought with a large enough effect; inconclusive means small, poorly fitted or top-dose-only effect, or another doubt; inactive means no such curve, though single readings can be large; an effect the other way counts as inactive or inconclusive. Potency means the concentration at half of the fitted maximal effect.

SMILES	Caspase-1 inhib	TSHR agonist	HEK293 cAMP ctrl	Casp7 inh
O=C1c2ccccc2C(=O)N1Cc1nc2ccccc2o1	0%	-10%	4%	-5%
CCOC(=O)OCC1OC(C#Cc2ccc(C)cc2C)C=CC1OC(=O)OCC (stereo not given)	-3%[11.5 µM]	-1%[11.4 µM]	2%[11.4 µM]	2%[11.5 µM]
CCCCn1c(=N)n(CC(O)COc2ccc(C)cc2)c2ccccc21 (stereo not given)	1%	u	16µM*	2%
COC(=O)c1c(-c2ccc(F)cc2)csc1NC(=O)c1ccco1	-7%	u	4µM*	-3%
COc1cc(NC(=O)c2cc3sccc3n2C)cc(OC)c1	-17%	u	u	-16%
CN1CC[C@@]23c4ccccc4N[C@H]1[C@]21CCN(C)[C@@H]3Nc2ccccc21	3%[25.7 µM]	-5%[25.6 µM]	12%[25.6 µM]	0%[25.7 µM]
CC1CCC2(CC1)NC(=O)c1ccccc1O2 (stereo not given)	1%	5%	9%	0%
COc1ccc(OCCSc2nnnn2C2CCCCC2)cc1	-3%	u	u	-1%
CCOC(=O)Cn1c(CN2CC(C)OC(C)C2)nc2c1c(=O)n(C)c(=O)n2C (stereo not given)	3%	4µM*	26%	-2%
Cc1noc(C)c1C(=O)N1CCC2(CC1)CCN(C(c1ccccc1)c1ccccc1)CC2	-1%	32µM*	22%	-1%
CO[C@H]1C[C@@H]2C[C@H](O)C[C@@H](CC(=O)O[C@@H](/C=C\CC(C)C)C[C@@H]3CC[C@H](C)[C@@H](C1)O3)O2	-4%[11.5 µM]	-7%[11.4 µM]	-3%[11.4 µM]	0%[11.5 µM]
N=c1n(Cc2ccccc2)c2ccccc2n1CC(O)COc1ccccc1 (stereo not given)	0%	17%	4%	-7%
COc1cc(Cl)c(S(=O)(=O)NCc2cccnc2)cc1Cl	-2%	-9%	-2%	0%
O=C(NCc1ccccc1)c1cc(-c2cccc(O)c2)on1	-1%	4%	-5%	-1%
Cc1cc(C(=O)OCc2nnc(-c3ccccc3)o2)c(C)n1-c1ccccc1	-6%	u	13µM*	-6%
COc1cccc(-c2cncnc2NCCc2cnc[nH]2)c1	1%	0%	5%	0%
O=C(NC1CCCCCC1)C1c2ccccc2C(=O)N1Cc1ccco1 (stereo not given)	0%	u	13µM*	2%
COc1ccc(CNc2nc(-c3ccc(C(=O)N(C)C)cc3)nc3ccccc23)c(OC)c1	-3%	25µM*	22%	-4%
c1cncc(-c2nc(NCc3cccs3)c3ccccc3n2)c1	1%	32µM*	14%	-1%
CCCSc1nnc(-c2cccc(S(=O)(=O)N(C)C)c2)n1-c1cc(OC)ccc1OC	-2%	u	7.9µM*	1%
O=C(Cn1cnc2ccccc2c1=O)N(Cc1ccco1)c1ccc(O)cc1	0%	19%	-11%	-1%
Nc1c(C(=O)NCc2ccco2)nnn1Cc1ccccc1	0%	u	u	-1%
C[C@@H](N)/C(N)=N/O	1%[11.5 µM]	-2%[11.4 µM]	2%[11.4 µM]	1%[11.5 µM]
COc1cccc(-c2cncnc2NCc2ccc(OC)cc2OC)c1	-3%	u	16µM*	-1%
CCn1c(SCC(=O)Nc2ccccc2N2CCCCC2)nc2c1c(=O)n(C)c(=O)n2C	0%	u	16µM*	-1%
SMILES	Caspase-1 inhib	TSHR agonist	HEK293 cAMP ctrl	Casp7 inh
COC(=O)[C@@]1(Cc2ccc(OC)cc2)[C@H]2c3cc(C(=O)N4CCCC4)n(Cc4cc(F)cc5c4OCOC5)c3C[C@H]2CN1C(=O)c1ccccc1	-2%	u	4µM*	-4%
COc1ccccc1N(C(=O)c1ccco1)C(C(=O)NC1CCCC1)c1cccnc1 (stereo not given)	3%	u	u	-2%
O=C1c2oc3ccccc3c(=O)c2C(c2cccc(Br)c2)N1Cc1ccco1 (stereo not given)	-3%	u	13µM*	-1%
Cc1oc(-c2cccc(Cl)c2)nc1CN1CCCC(C(=O)NCc2ccco2)C1 (stereo not given)	0%	6%[11.4 µM]	17%	0%
O=c1cc(CSc2nnc(-c3cccs3)n2Cc2ccccc2)nc2sc3ccccc3n12	-5%	u	10µM*	-20%
Cc1cc(NC(=O)CC2CCCC2)n(-c2nc3ccccc3[nH]2)n1	0%	u	25µM*	-7%

From PubChem
